The text below walks through data of PubChem BioAssay (EPA / NIEHS).

For orientation: AC50 means the concentration giving half of the maximal activity seen.

Active and inactive are the calls of the source. How the source made its calls: active means hit-call score of the fitted dose curve at least 0.9, where 1 is the maximum; inactive means score below 0.9.

Assay [1] concerns the target Bile acid receptor (Homo sapiens) (UniProt Q96RI1). The assay can be described thus: ATG_IR1_CIS: Attagene CIS-FACTORIAL HepG2 Assay for human Nuclear Receptor Subfamily 1 Group H Member 4 (NR1H4), IR1 submotif (AID 2282946). The following applies: IR1 reporter transcription, actives raise or lower the signal. In outline:
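HepG2 cells transiently transfected with multiplexed cis-element reporter units read endogenous transcription factor activity. After 24 h compound exposure, reporter mRNA was quantified by RT-PCR, fluorescent labelling, HpaI digestion and capillary electrophoresis; bidirectional fitting versus DMSO baseline.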

Assay [2] can be described thus: ATG_GRE_CIS: Attagene CIS-FACTORIAL HepG2 Assay for human Glucocorticoid Response Elements (GRE) (AID 2282947). The following applies: HepG2 GRE cis-reporter, Attagene multiplex mRNA; actives raise or lower the signal. In outline: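 Reporter transcripts read by RT-PCR with capillary electrophoresis fluorescence after a 24 h chemical exposure of HepG2 cells transiently transfected with multiple cis-element reporter units. Gain or loss fitted against DMSO.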

Assay [3] is described as follows: ATG_ISRE_CIS: Attagene CIS-FACTORIAL HepG2 Assay for human Interferon Regulatory Factor 1 (IRF1) binding to an Interferon-Stimulated Response Element (ISRE) (AID 2282948). As to conditions: HepG2 ISRE cis-reporter (Attagene), mRNA transcription readout; actives raise or lower the signal. In outline:
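Multiplexed mRNA reporter readout in human liver HepG2 cells: cis-element-driven reporters transfected, compound added for 24 h, transcripts amplified, fluorescently labelled and sized by capillary electrophoresis; curve fitting bidirectional against DMSO.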

Assay [4] in a line: ATG_M_06_CIS: Attagene CIS-FACTORIAL HepG2 Assay for M06 Transcription Factor (Internal Marker) (AID 2282950). As to conditions: HepG2 Attagene CIS-FACTORIAL M06 internal marker reporter; actives raise or lower the signal. In outline: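 HepG2 cells transiently transfected with cis-regulated multiple reporter transcription units were exposed to chemical for 24 h; reporter mRNA was quantified by RT-PCR, 6-FAM primer labelling, HpaI digestion and capillary electrophoresis, fitted bidirectionally against DMSO.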

Assay [5] addresses Hypoxia-inducible factor 1-alpha (Homo sapiens) (UniProt Q16665). Put plainly: ATG_HIF1a_CIS: Attagene CIS-FACTORIAL HepG2 Assay for human Hypoxia Inducible Factor 1 (HIF1A) (AID 2282951). As to conditions: HepG2 Attagene cis-factorial HIF1a reporter transcription; actives raise or lower the signal. In outline:
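Transient MRTU transfection of human HepG2 liver cells, 24 h compound treatment, then total RNA isolation, oligo(dT) reverse transcription, PCR amplification, fluorescent labelling and capillary electrophoresis of reporter fragments. Gain or loss relative to DMSO.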

For assay [6], the target named is Hepatocyte nuclear factor 6 (Homo sapiens) (UniProt Q9UBC0). The assay can be described thus: ATG_HNF6_CIS: Attagene CIS-FACTORIAL HepG2 Assay for human Hepatocyte Nuclear Factor 6 (HNF6) (AID 2282952). As to conditions: HepG2 Attagene cis-factorial HNF6 reporter transcription; actives raise or lower the signal. An outline of the steps:
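Using cis-element reporters in HepG2 liver cells, the assay tracks endogenous factor-driven transcription 24 h post-dosing. Signal comes from 6-FAM-labelled, HpaI-digested RT-PCR fragments, with gain or loss scored against DMSO.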

In assay [7] the target is Heat shock factor protein 1 (Homo sapiens) (UniProt Q00613). The assay can be described thus: ATG_HSE_CIS: Attagene CIS-FACTORIAL HepG2 Assay for human Heat Shock Transcription Factor 1 (HSE) (AID 2282953). The following applies: HepG2 HSE cis-reporter, Attagene RNA transcription; actives raise or lower the signal. An outline of the steps: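 HepG2 cells transiently transfected with multiple reporter transcription units under cis-regulatory promoter control, measuring endogenous transcription factor activity. After 24 h chemical exposure, reporter mRNA quantified by RT-PCR, fluorescent labelling, HpaI digestion and capillary electrophoresis; bidirectional fit versus DMSO.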

Assay [8] is described as follows: ATG_MRE_CIS: Attagene CIS-FACTORIAL HepG2 Assay for human Metal Responsive Element (MRE) (AID 2282954). As to conditions: HepG2 MRE cis-reporter transcription, Attagene multiplex; actives raise or lower the signal. In outline: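 Endogenous MRE-dependent transcription read as reporter mRNA in transiently transfected human HepG2 cells at 24 h. RNA reverse-transcribed, PCR-amplified, labelled and resolved by capillary electrophoresis; gain or loss relative to DMSO.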

Assay [9] can be described thus: ATG_PBREM_CIS: Attagene CIS-FACTORIAL HepG2 Assay for human Phenobarbital-responsive Enhancer Module (PBREM) (AID 2282955). As to conditions: HepG2 PBREM cis-reporter, Attagene multiplexed transcription; actives raise or lower the signal. An outline of the steps: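 Endogenous transcription factors in human liver HepG2 cells drive a PBREM cis-element reporter, whose transcript level after 24 h treatment is quantified by RT-PCR with capillary electrophoresis; activity fitted in both directions against DMSO.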

Assay [10] is described as follows: ATG_PXRE_CIS: Attagene CIS-FACTORIAL HepG2 Assay for human Pregnane X Receptor Element (PXRE) (AID 2282957). As to conditions: HepG2 Attagene CIS-FACTORIAL PXRE reporter, mRNA; actives raise or lower the signal. In outline:
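Using HepG2 transfected with multiple reporter transcription units, endogenous factor-driven transcription was scored as reporter mRNA after 24 h exposure.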

Assay [11] can be described thus: ATG_PPRE_CIS: Attagene CIS-FACTORIAL HepG2 Assay for human Peroxisome Proliferator-activated Response Element (PPRE) (AID 2282958). The following applies: HepG2 PPRE cis-element reporter, Attagene transcription factor profiling; actives raise or lower the signal. An outline of the steps:
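HepG2, transient MRTU transfection (cis promoter elements, endogenous TFs). 24 h dosing. RNA → oligo(dT) RT → PCR → 6-FAM primer extension → HpaI digest → CE. Bidirectional fit vs DMSO.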

A short description of assay [12]: ATG_RORE_CIS: Attagene CIS-FACTORIAL HepG2 Assay for human RAR-related Orphan Receptor Element (RORE) (AID 2282959). The following applies: HepG2 Attagene cis-factorial RORE reporter, mRNA; actives raise or lower the signal. In outline:
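Transient MRTU transfection of human HepG2 liver cells (FuGene 6); 24 h compound exposure; TriZol RNA, oligo(dT) RT, PCR, FAM labeling, HpaI cut, CE fragment analysis. DMSO = negative control/baseline.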

Assay [13] can be described thus: ATG_Sox_CIS: Attagene CIS-FACTORIAL HepG2 Assay for human SRY-box transcription factor (SOX) (AID 2282960). The following applies: HepG2 Attagene cis-factorial SOX reporter, mRNA; actives raise or lower the signal. An outline of the steps:
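Endogenous factor activity in human liver HepG2 cells carrying transfected cis-regulated reporter units. RNA taken 24 h post-dose, reverse-transcribed, PCR-amplified and sized by capillary electrophoresis. Gain or loss of signal fitted relative to DMSO.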

Assay [14] has as its target Transcription factor Sp1 (Homo sapiens) (UniProt P08047). Put plainly: ATG_Sp1_CIS: Attagene CIS-FACTORIAL HepG2 Assay for human Specificity Protein 1 (Sp1) (AID 2282961). As to conditions: HepG2 Sp1 cis-reporter transcription, actives raise or lower the signal. In outline:
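Transient MRTU-transfected HepG2, 24 h compound exposure. Total RNA → oligo(dT) RT → PCR of reporter → 6-FAM primer extension → HpaI digest → CE. Endpoint fitted both directions vs DMSO.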

Assay [15] in a line: ATG_SREBP_CIS: Attagene CIS-FACTORIAL HepG2 Assay for human Sterol Regulatory Element Binding (SREBP) (AID 2282962). As to conditions: HepG2 Attagene cis-factorial SREBP reporter, mRNA; actives raise or lower the signal. In outline:
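Endogenous factor activity is measured in HepG2 through multiplexed reporter units under cis-element control. Following a 24 h incubation, reporter transcripts are reverse-transcribed, PCR-amplified and sized by capillary electrophoresis; activity is fitted in both directions relative to DMSO.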

In assay [16] the target is Signal transducer and activator of transcription 3 (Homo sapiens) (UniProt P40763). The assay can be described thus: ATG_STAT3_CIS: Attagene CIS-FACTORIAL HepG2 Assay for human Signal Transducer and Activator of Transcription 3 (STAT3) (AID 2282963). As to conditions: HepG2, Attagene cis-factorial STAT3 reporter transcription; actives raise or lower the signal. In outline: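 Readout is reporter transcript quantified by RT-PCR and capillary electrophoresis, with 6-FAM primer extension and HpaI digestion. Total RNA is taken 24 h after dosing transiently transfected HepG2 carrying cis-regulated reporter units. Bidirectional fit against DMSO.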

Assay [17] is described as follows: ATG_TA_CIS: Attagene CIS-FACTORIAL HepG2 Assay for human TA Basal Promoter (AID 2282964). The following applies: HepG2 Attagene CIS-factorial TA basal promoter reporter; actives raise or lower the signal. In outline: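 HepG2 cells transiently transfected with multiplexed cis-promoter reporter units, dosed 24 h. Reporter mRNA measured by RT-PCR, 6-FAM labelling, HpaI digestion and capillary electrophoresis; bidirectional fit versus DMSO baseline, serving as background control.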

The nature of assay [18]: ATG_TCF_b_cat_CIS: Attagene CIS-FACTORIAL HepG2 Assay for human T-Cell-Factor with beta-catenin (TCF/b-cat) (AID 2282965). The following applies: HepG2 TCF/beta-catenin cis-reporter transcription, actives raise or lower the signal. An outline of the steps:
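Endogenous transcription factor activity is captured through cis-promoter reporter constructs transiently introduced into human HepG2 liver cells. Induced reporter mRNA is measured after 24 h and fitted bidirectionally relative to DMSO.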

Assay [19] can be described thus: ATG_M_32_CIS: Attagene CIS-FACTORIAL HepG2 Assay for M32 Transcription Factor (Internal Marker) (AID 2282949).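 Further: background control marker of the multiplexed CIS panel rather than a real target.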 As to conditions: HepG2 Attagene cis-factorial M32 reporter, mRNA; actives raise or lower the signal. In outline: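 HepG2 human liver cells transiently transfected with cis-promoter-driven multiple reporter transcription units, dosed 24 h. Reporter mRNA quantified by RT-PCR, FAM-labelled primer extension, HpaI digest and capillary electrophoresis; bidirectional fit versus DMSO baseline.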

Assay [20] deals with Paired box protein Pax-6 (Homo sapiens) (UniProt P26367). Put plainly: ATG_Pax6_CIS: Attagene CIS-FACTORIAL HepG2 Assay for human Paired Box 6 (PAX6) (AID 2282956). The following applies: HepG2 CIS-FACTORIAL PAX6 reporter transcription, RNA readout; actives raise or lower the signal. In outline: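 Fluorescent RT-PCR products separated by capillary electrophoresis report PAX6-linked promoter mRNA in HepG2 cells 24 h post-dose. Curves fitted bidirectionally, DMSO as negative control.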
Paired box protein Pax-6 (Homo sapiens), sequence (P26367 whole entry, looked up): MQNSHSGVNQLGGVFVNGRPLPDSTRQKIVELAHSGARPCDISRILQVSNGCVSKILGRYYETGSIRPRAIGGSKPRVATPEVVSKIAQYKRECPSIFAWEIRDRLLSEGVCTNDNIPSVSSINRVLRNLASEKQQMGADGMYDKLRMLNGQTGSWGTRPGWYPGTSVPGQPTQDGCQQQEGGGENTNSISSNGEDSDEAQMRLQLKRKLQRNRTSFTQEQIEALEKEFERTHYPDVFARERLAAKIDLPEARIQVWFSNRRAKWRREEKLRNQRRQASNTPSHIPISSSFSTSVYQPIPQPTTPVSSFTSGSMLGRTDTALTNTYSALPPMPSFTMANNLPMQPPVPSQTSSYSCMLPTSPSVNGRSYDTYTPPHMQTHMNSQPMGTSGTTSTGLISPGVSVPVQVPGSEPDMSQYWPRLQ

Bile acid receptor (Homo sapiens), sequence (Q96RI1 whole entry, looked up): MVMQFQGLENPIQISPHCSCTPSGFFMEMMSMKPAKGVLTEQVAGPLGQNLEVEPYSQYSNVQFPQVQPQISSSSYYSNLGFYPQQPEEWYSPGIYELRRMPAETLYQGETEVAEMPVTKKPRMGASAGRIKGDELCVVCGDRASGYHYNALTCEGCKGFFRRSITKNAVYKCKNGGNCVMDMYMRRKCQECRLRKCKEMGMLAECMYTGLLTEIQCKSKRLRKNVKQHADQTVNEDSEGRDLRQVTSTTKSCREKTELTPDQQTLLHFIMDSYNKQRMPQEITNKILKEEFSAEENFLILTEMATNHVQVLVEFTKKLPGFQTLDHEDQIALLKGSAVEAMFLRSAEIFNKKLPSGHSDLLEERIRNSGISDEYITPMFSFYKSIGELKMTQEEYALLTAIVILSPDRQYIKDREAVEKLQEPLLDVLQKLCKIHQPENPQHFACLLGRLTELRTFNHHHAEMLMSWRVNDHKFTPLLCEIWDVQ
Hypoxia-inducible factor 1-alpha (Homo sapiens), sequence (Q16665 whole entry, looked up, the tested form may be a part): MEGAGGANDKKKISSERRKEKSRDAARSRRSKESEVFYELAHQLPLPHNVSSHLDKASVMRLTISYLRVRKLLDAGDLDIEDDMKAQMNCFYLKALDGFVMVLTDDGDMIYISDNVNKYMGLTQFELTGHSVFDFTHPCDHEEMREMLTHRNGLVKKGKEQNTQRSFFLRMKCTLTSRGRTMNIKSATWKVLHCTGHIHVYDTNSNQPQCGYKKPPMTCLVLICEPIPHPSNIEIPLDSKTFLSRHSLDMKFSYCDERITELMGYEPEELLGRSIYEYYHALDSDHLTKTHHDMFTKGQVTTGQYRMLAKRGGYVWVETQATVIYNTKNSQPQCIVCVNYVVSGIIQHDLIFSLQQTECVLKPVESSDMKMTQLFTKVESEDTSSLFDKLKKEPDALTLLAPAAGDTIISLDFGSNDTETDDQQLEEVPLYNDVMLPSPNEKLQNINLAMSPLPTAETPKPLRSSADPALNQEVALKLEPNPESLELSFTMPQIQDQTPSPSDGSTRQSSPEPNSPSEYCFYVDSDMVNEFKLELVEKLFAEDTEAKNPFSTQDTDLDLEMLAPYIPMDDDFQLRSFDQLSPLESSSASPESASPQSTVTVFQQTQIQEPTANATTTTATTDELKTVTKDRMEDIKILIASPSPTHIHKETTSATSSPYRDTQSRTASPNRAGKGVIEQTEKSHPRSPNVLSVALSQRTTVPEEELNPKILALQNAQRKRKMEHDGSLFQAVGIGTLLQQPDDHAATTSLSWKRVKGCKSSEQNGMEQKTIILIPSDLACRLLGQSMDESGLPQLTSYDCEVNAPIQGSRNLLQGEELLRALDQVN
Heat shock factor protein 1 (Homo sapiens), sequence (Q00613 whole entry, looked up): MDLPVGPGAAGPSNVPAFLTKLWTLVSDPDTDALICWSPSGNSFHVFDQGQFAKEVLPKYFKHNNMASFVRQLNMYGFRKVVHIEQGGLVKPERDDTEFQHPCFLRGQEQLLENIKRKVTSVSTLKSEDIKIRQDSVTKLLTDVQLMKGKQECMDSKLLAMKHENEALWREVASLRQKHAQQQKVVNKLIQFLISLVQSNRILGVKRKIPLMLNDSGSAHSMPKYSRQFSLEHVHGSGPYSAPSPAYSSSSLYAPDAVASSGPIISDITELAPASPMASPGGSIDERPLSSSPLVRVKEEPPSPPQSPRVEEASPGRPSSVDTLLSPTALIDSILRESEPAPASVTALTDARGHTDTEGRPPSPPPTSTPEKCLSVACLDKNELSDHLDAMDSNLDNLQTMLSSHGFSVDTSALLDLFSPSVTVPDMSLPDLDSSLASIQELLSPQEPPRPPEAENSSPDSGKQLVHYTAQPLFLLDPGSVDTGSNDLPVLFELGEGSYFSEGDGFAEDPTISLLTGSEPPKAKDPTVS
Transcription factor Sp1 (Homo sapiens), sequence (P08047 whole entry, looked up): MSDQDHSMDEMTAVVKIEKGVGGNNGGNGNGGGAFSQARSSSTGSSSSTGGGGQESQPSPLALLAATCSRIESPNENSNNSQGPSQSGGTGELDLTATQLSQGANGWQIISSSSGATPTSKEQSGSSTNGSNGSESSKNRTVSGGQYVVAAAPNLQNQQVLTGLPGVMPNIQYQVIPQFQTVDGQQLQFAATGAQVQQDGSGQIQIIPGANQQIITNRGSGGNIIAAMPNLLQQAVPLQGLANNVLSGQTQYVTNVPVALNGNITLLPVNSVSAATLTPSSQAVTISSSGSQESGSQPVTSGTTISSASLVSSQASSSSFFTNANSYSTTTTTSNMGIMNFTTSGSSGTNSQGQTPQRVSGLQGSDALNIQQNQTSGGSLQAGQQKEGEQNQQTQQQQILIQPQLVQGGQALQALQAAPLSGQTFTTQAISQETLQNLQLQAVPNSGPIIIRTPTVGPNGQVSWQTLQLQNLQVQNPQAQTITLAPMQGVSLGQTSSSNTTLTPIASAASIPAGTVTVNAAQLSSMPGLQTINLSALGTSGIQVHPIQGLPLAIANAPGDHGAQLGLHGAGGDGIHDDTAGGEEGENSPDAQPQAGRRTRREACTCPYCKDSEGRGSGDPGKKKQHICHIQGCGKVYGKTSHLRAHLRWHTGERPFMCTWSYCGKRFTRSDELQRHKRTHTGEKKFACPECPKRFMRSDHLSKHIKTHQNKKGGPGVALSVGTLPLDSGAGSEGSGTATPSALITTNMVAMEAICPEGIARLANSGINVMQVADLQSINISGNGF
Signal transducer and activator of transcription 3 (Homo sapiens), sequence (P40763 whole entry, looked up): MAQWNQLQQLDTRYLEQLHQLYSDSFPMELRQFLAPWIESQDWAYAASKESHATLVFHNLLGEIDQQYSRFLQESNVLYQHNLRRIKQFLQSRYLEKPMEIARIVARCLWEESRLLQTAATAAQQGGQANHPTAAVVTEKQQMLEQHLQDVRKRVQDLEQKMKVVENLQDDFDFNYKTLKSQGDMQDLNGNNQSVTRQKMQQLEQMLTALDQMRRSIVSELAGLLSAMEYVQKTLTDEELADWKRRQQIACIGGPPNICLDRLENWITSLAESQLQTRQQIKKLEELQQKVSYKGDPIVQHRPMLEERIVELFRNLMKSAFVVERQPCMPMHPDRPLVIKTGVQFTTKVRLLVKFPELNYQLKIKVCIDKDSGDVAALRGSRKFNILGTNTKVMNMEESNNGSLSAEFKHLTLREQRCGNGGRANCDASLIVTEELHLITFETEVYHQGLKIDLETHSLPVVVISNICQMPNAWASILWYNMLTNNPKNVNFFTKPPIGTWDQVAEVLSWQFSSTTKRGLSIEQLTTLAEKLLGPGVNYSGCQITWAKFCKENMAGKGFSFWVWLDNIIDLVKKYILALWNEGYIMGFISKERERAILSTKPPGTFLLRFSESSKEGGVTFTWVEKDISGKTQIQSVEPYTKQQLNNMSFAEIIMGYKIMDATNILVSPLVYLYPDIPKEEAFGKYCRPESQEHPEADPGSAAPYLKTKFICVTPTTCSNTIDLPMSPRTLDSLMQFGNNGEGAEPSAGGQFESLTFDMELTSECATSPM
Hepatocyte nuclear factor 6 (Homo sapiens), sequence (Q9UBC0 whole entry, looked up, the tested form may be a part): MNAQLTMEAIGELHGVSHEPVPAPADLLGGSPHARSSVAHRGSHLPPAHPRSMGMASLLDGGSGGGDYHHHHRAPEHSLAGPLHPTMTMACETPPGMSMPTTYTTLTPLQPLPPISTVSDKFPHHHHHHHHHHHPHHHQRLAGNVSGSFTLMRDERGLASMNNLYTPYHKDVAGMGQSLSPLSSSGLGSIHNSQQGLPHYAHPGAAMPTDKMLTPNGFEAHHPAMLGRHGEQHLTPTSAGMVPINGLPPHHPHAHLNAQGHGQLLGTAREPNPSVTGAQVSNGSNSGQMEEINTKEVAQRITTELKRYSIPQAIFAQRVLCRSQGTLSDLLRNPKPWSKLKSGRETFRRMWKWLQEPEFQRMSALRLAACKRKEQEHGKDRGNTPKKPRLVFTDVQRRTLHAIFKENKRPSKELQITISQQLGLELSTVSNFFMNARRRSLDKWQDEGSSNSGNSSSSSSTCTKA

On to `O=c1ssc(Cl)c1Cl`, for which the AC50 in assay [1] is 58.3 µM (active); in [3], 48.6 µM (active); in [7] it was 61.2 µM (active); in assay [8], 49.6 µM (active); in [9], 50.3 µM (active); in assay [13] it was 50.1 µM (active). Besides, the results for the AC50 in assay [14] and in [18] were 51.6 µM (active) and 53 µM (active), respectively. For the same molecule, the molecule was classed as inactive in assay [2], in [4], in assay [5], in [6], in [10] and in assay [11]. The outcome in [12], in assay [15], in [16] and in assay [17] was inactive.
As to `CCC(C)(C)c1ccc(O)cc1`, the AC50 was 33.4 µM (active) in assay [1], 33.4 µM (active) in assay [5], 9.13 µM (active) in [10] and 20 µM (active) in [15]. Moreover, the molecule was classed as inactive in assay [2], in assay [3], in [19], in assay [4], in assay [6] and in assay [7]. Further, the molecule was called inactive in assay [8], in assay [20], in assay [13], in [14], in [16] and in [17]. Moreover, the outcome in [18] was inactive.
Consider `ClC1=C(Cl)C2(Cl)C3C(Cl)C(Cl)CC3C1(Cl)C2(Cl)Cl` (stereo not drawn), for which the half-maximal activity concentration (AC50) in assay [1] is 17.1 µM (active); in assay [7], 50 µM (active); in assay [8], 41.2 µM (active); in [10], 2.38 µM (active); in [17] it was 39.1 µM (active); in assay [18], 27.1 µM (active). Moreover, the outcome in [2], in assay [3], in assay [4], in assay [5], in [6] and in assay [9] was inactive. Moreover, the outcome in [11], in [12], in assay [13], in [14], in [15] and in assay [16] was inactive.
